# Results from PubChem BioAssay (EPA / NIEHS).
# Inconclusive results are not listed. Activity calls are given as the source filed them. The calls were made as follows, unless noted: active = hit-call score of the fitted dose curve at least 0.9, where 1 is the maximum; inconclusive = response in the unintended direction; inactive = score below 0.9. Where a SMILES comes first, the peptide text is derived from it. Bridges are numbered along the chain shown (N, C = ends). [ ]: non-standard residue; d: D form. hArg = N=C(N)NCCCC[C@H](N)C(=O)O; Mpa = O=C(O)CCS
# Experiments:
# [1] = TOX21_p53_BLA_p3_viability: Viability Assessment in the Tox21 HCT-116 p53 Agonism Beta-lactamase Assay, Phase 3 (AID 2283593);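 also: cells exposed to compound for 16 h before reading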
# Outline: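 Cellular ATP was quantified by CellTiter-Glo luminescence, read after 30 min at room temperature. Beforehand, HCT116 cells (4000/well) received compound 5 h post-seeding, 217-fold diluted from DMSO, then incubated 16 h at 37C.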
# [2] = target: Cellular tumor antigen p53 (Homo sapiens) (UniProt P04637); assay: TOX21_p53_BLA_p3_ratio: Tox21 HCT-116 p53 Agonism Beta-lactamase Assay, Ratio, Phase 3 (AID 2283596)
# Cellular tumor antigen p53 (Homo sapiens), sequence (P04637 whole entry, looked up): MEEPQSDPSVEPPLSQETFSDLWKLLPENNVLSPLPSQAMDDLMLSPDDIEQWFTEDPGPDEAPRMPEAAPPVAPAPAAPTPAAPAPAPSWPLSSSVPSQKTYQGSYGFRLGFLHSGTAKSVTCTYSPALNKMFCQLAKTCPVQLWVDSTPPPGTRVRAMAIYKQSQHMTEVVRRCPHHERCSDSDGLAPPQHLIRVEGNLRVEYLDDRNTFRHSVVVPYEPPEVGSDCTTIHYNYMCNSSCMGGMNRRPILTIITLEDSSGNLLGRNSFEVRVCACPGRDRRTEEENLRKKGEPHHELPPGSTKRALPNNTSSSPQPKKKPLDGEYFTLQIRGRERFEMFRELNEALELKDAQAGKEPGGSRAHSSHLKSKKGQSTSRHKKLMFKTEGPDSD
# Outline: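 Cells were seeded at 4000/well, rested 5 h at 37C, then dosed with DMSO compound solutions (217-fold dilution) for 16 h. CCF4-AM substrate was loaded for 2 h at room temperature, and the 460/530 nm emission ratio was fitted for gain of signal versus DMSO.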
# [3] = target: Cellular tumor antigen p53 (Homo sapiens) (UniProt P04637); assay: TOX21_p53_BLA_p5_ratio: Tox21 HCT-116 p53 Agonism Beta-lactamase Assay, Ratio, Phase 5 (AID 2283599)
# Outline: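 Beta-lactamase reporter ratio (blue 460 nm over green 530 nm, 405 nm excitation) after 2 h CCF4-AM loading, in HCT-116 cells exposed 16 h at 37 C to compounds pinned at 217-fold dilution. Increases relative to DMSO baseline scored.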
# [4] = TOX21_p53_BLA_p5_viability: Viability Assessment in the Tox21 HCT-116 p53 Agonism Beta-lactamase Assay, Phase 5 (AID 2283600)
# Outline: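 Luciferase-coupled ATP quantitation of cells treated for 16 h (37C, 5% CO2) with test chemicals delivered in DMSO via a 217-fold dilution; 4000 cells/well; reagent incubated 30 min at room temperature before luminescence reading.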
# [5] = target: Cellular tumor antigen p53 (Homo sapiens) (UniProt P04637); assay: TOX21_p53_BLA_p4_ratio: Tox21 HCT-116 p53 Agonism Beta-lactamase Assay, Ratio, Phase 4 (AID 2283601)
# Outline: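 Signal is the blue/green (460nm/530nm) ratio of cleaved versus uncleaved CCF4-AM substrate, read after 2 h substrate loading. Cells were HCT116 carrying the p53-responsive beta-lactamase reporter, dosed 16 h at 37C, 5% CO2; CellTiter-Glo measured in parallel.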
# [6] = TOX21_p53_BLA_p4_viability: Viability Assessment in the Tox21 HCT-116 p53 Agonism Beta-lactamase Assay, Phase 4 (AID 2283597);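 also: hits lower the luminescence signal meaning cytotoxicity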
# Outline: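 Cytotoxicity was inferred from loss of CellTiter-Glo luminescence. HCT116 cells had been dosed with compounds after 5 h plating, incubated 16 h at 37C and 5% CO2, and exposed to the CCF4-AM substrate for 2 h.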
# [7] = CCTE_Harrill_HTTr_Viability_MCF7: CCTE's 6-hour Cell Viability Assessment for the High-Throughput Transcriptomics (HTTr) Platform, in MCF-7 cells cultured in DMEM + 10% fetal bovine serum, Harrill Lab (AID 2284010; active = hit-call score of the fitted dose curve at least 0.9, where 1 is the maximum; inactive = score below 0.9)
# Outline: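 PI exclusion, high-content imaging; 8-pt dilution series, 6 h exposure; bidirectional fit vs DMSO (neg. ctrl/baseline); gain of signal = loss of membrane integrity.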
# [8] = CCTE_Harrill_HTTr_Apoptosis_MCF7: CCTE's 6-hour Apoptosis Assessment for the High-Throughput Transcriptomics (HTTr) Platform, in MCF-7 cells cultured in DMEM + 10% fetal bovine serum, Harrill Lab (AID 2284011; active = hit-call score of the fitted dose curve at least 0.9, where 1 is the maximum; inactive = score below 0.9)
# Outline: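 MCF-7 cells in DMEM + 10% fetal bovine serum were exposed to chemicals for 6 hours over an eight-point dilution series. Caspase-3/7 activation was imaged by high content imaging with CellEvent Caspase 3/7 Green; bidirectional fitting used DMSO as baseline.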
structure (smiles),measurement,setting,value
C[C@H]1O[C@H](O[C@H]2[C@H](O)[C@@H](O)[C@@H](O[C@H]3[C@H](O)[C@@H](O)[C@H](O)O[C@@H]3CO)O[C@@H]2CO)[C@H](O)[C@@H](O)[C@@H]1N[C@H]1C=C(CO)[C@@H](O)[C@H](O)[C@H]1O,outcome,[1],inactive
same,outcome,[2],inactive
same,outcome,[3],inactive
same,outcome,[4],inactive
same,outcome,[5],inactive
CC1=C(/C=C/C(C)=C/C=C/C(C)=C/C=C/C=C(C)/C=C/C=C(C)/C=C/C2=C(C)C(=O)CCC2(C)C)C(C)(C)CCC1=O,outcome,[1],inactive
same,outcome,[2],inactive
same,outcome,[3],inactive
same,outcome,[4],inactive
same,outcome,[5],inactive
Nc1ccc(C(=O)NCC(=O)O)cc1,outcome,[1],inactive
same,outcome,[2],inactive
same,outcome,[3],inactive
same,outcome,[4],inactive
same,outcome,[5],inactive
N[C@@H](CSCCCO)C(=O)O,outcome,[1],inactive
same,outcome,[2],inactive
same,outcome,[6],inactive
same,outcome,[3],inactive
same,outcome,[5],inactive
CC(C)(C)N(CCO)CCO,outcome,[2],inactive
CO/N=C(\C(=O)N[C@@H]1C(=O)N2C(C(=O)O)=C(CSc3nc(C)c(CC(=O)O)s3)CS[C@H]12)c1csc(N)n1,outcome,[2],inactive
same,outcome,[6],inactive
same,outcome,[3],inactive
same,outcome,[4],inactive
CC(=O)c1cnccn1,outcome,[1],inactive
same,outcome,[3],inactive
same,outcome,[5],inactive
CCCCC/C=C\C/C=C\CCCCCCCC(=O)NC(C)c1ccccc1 (configuration not stated),outcome,[1],inactive
same,outcome,[3],inactive
same,outcome,[5],inactive
CCN1CCCC(OC(=O)C(c2ccccc2)c2ccccc2)C1 (configuration not stated),outcome,[2],inactive
C[C@H]1NCc2cc(-c3ccc4c(=O)c(C(=O)O)cn(C5CC5)c4c3OC(F)F)ccc21,outcome,[2],inactive
CNC1(C)C2CCC(C2)C1(C)C (configuration not stated),outcome,[2],inactive
same,outcome,[6],inactive
same,outcome,[3],inactive
same,outcome,[4],inactive
same,outcome,[5],inactive
CN(C)CCCOc1nn(Cc2ccccc2)c2ccccc12,outcome,[2],inactive
same,outcome,[6],inactive
OCC(F)(F)F,outcome,[2],inactive
c1ccc2cnncc2c1,outcome,[1],inactive
same,outcome,[3],inactive
same,outcome,[5],inactive
CC(C)CCCC(=O)O,outcome,[2],inactive
same,outcome,[6],inactive
CCN(CC)CCOc1ccccc1C(=O)CCc1ccccc1,outcome,[2],inactive
same,outcome,[6],inactive
CN(C)CCCSc1ccccc1NC(=O)/C=C/c1ccccc1,outcome,[2],inactive
same,outcome,[6],inactive
CCCSSC(CCO)=C(C)N(C=O)Cc1cnc(C)nc1N,outcome,[2],inactive
same,outcome,[6],inactive
CCOC(=O)Nc1ccc2c(c1)N(C(=O)CN(C)C)c1ccccc1CC2,outcome,[1],inactive
same,outcome,[4],inactive
CN(C)CCN1C(=O)c2ccccc2N(C)c2ccccc21,outcome,[2],inactive
CCCCS(=O)(=O)N[C@@H](Cc1ccc(OCCCCC2CCNCC2)cc1)C(=O)O,outcome,[1],inactive
same,outcome,[3],inactive
same,outcome,[5],inactive
CN1CCN2c3ncccc3Cc3ccccc3C2C1 (configuration not stated),outcome,[2],inactive
C/C(=C\C(=O)OCCCCCCCCC(=O)O)C[C@@H]1OC[C@H](C[C@@H]2O[C@H]2[C@@H](C)[C@H](C)O)[C@@H](O)[C@H]1O,outcome,[2],inactive
same,outcome,[6],inactive
same,outcome,[3],inactive
same,outcome,[4],inactive
same,outcome,[5],inactive
OC1CCCc2ccccc21 (configuration not stated),outcome,[1],inactive
same,outcome,[4],inactive
same,outcome,[5],inactive
CCC(=O)c1cccc(Cl)c1,outcome,[1],inactive
same,outcome,[4],inactive
Oc1cc(O)cc(O)c1,outcome,[2],inactive
same,outcome,[6],inactive
same,outcome,[3],inactive
same,outcome,[4],inactive
[Cl-].[Cl-].[NH-]CC[NH-].[Pt+4],outcome,[2],inactive
same,outcome,[6],inactive
CCN(CC)CCNC(=O)c1cc(S(C)(=O)=O)ccc1OC,outcome,[2],inactive
same,outcome,[6],inactive
same,outcome,[3],inactive
same,outcome,[4],inactive
same,outcome,[5],inactive
CCCCOCCOC(=O)CCCCCCCCC(=O)OCCOCCCC,outcome,[1],inactive
same,outcome,[4],inactive
same,outcome,[5],inactive
Nc1ncnc2c1ncn2CCOCP(=O)(O)O,outcome,[1],inactive
same,outcome,[4],inactive
same,outcome,[5],inactive
CCCCC(CC)COC(=O)CC#N (configuration not stated),outcome,[1],inactive
same,outcome,[4],inactive
same,outcome,[5],inactive
same,outcome,[7],inactive
same,outcome,[8],inactive
Cc1ccc(NC(N)=O)cc1,outcome,[1],inactive
same,outcome,[3],inactive
same,outcome,[5],inactive
CN(C)CCCN1c2ccccc2Sc2ccccc21,outcome,[2],inactive
Cc1cccc(C)c1N(CCCc1cccnc1)C(=O)C(C)N (configuration not stated),outcome,[1],inactive
same,outcome,[3],inactive
same,outcome,[5],inactive
CC(=O)c1ccc(C(C)=O)cc1,outcome,[1],inactive
same,outcome,[4],inactive
CC(CCc1ccc(O)cc1)NCC(O)c1ccc(O)cc1 (configuration not stated),outcome,[2],inactive
CC(C)(C)C(=O)OCOP(=O)(COCCn1cnc2c(N)ncnc21)OCOC(=O)C(C)(C)C,outcome,[2],inactive
same,outcome,[6],inactive
O=C(O)C(O)[C@H](O)[C@@H](O)[C@H](O)[C@H](O)CO (some centres not stated),outcome,[2],inactive
same,outcome,[6],inactive
same,outcome,[3],inactive
same,outcome,[4],inactive
ONc1ccccc1,outcome,[1],inactive
same,outcome,[5],inactive
CNc1c2c(nn1C)CCCC2,outcome,[2],inactive
same,outcome,[6],inactive
same,outcome,[3],inactive
same,outcome,[4],inactive
Cn1c(N)nc2nc[nH]c2c1=O,outcome,[1],inactive
same,outcome,[4],inactive
COc1ccc(C2CNC(=O)C2)cc1OC1CCCC1 (configuration not stated),outcome,[1],inactive
same,outcome,[5],inactive
N=C(N)c1ccc(C=Cc2ccc(C(=N)N)cc2O)cc1,outcome,[2],inactive
same,outcome,[6],inactive
same,outcome,[3],inactive
same,outcome,[4],inactive
O=C1CCCc2ccccc21,outcome,[2],inactive
same,outcome,[6],inactive
same,outcome,[3],inactive
CC(C)CCC[C@@H](C)[C@H]1CC(=O)C2=C3CC[C@H]4C[C@@H](O)CC[C@]4(C)[C@H]3CC[C@@]21C,outcome,[2],inactive
same,outcome,[3],inactive
same,outcome,[4],inactive
same,outcome,[5],inactive
CCCCOCCCC,outcome,[2],inactive
same,outcome,[6],inactive
same,outcome,[4],inactive
same,outcome,[5],inactive
OCC(O)CN1CCN(c2ccccc2)CC1 (configuration not stated),outcome,[2],inactive
same,outcome,[3],inactive
same,outcome,[5],inactive
Cn1nnnc1SCC1=C(C(=O)O)N2C(=O)[C@@H](NC(=O)[C@H](O)c3ccccc3)[C@H]2SC1,outcome,[2],inactive
same,outcome,[6],inactive
same,outcome,[4],inactive
same,outcome,[5],inactive
NC(=O)[C@@H]1CSSCCC(=O)N[C@@H](CCCCN=C(N)N)C(=O)NCC(=O)N[C@@H](CC(=O)O)C(=O)N[C@H](Cc2c[nH]c3ccccc23)C(=O)N2CCC[C@H]2C(=O)N1 ([Mpa][hArg]GD[dW]PC-NH2; disulfide 1-7),outcome,[2],inactive
same,outcome,[3],inactive
same,outcome,[5],inactive
